VACV Venus inh = inhibitors of vaccinia virus (Venus reporter). Vaccinia virus Venus reporter expression, fluorescence. Potency, µM (top dose mostly 36.5 µM), for the others: top-dose activity change, negative = inhibition, actives largely listed as inhibitors. actives 0.46% (n = 330,000). AID 720580; calls by dose curve; tested in A549 cells; further: potency means the concentration at half of the fitted maximal effect; nearly all actives have a fitted effect of over 30% in size
Vaccinia mCherry = inhibitors of vaccinia virus infection (mCherry reporter signal). Vaccinia virus mCherry reporter infection, fluorescence. Potency, µM (highest dose often 36.5 µM), without a hit: at the highest dose activity change, negative = inhibition, hits mostly inhibitors. actives 0.63% (n = 310,000); calls by dose curve; tested in A549 cells; further: potency means the concentration at half of the fitted maximal effect; nearly all actives have a fitted effect of over 35% in size
HCMV inh = inhibitors of human cytomegalovirus | HFF cells, HCMV-luciferase reporter, 72 h; hits give low values | activity change, negative = inhibition, % at 57.5 µM | actives 4.5% (n = 410,000) | AID 1259415; in the data active means activity change below about -60%; inconclusive means no clear call, values can overlap the other calls; inactive means above about -39%
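Screen run at 2 compound doses on HFFs infected with reporter HCMV, MOI 1 PFU/cell. Luciferase activity from cell lysates at 72 h post infection gave inhibition relative to buffer-only and Salinomycin wells.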
Sm TGR block = blocks Schistosoma mansoni thioredoxin glutathione reductase. actives 3% (n = 360,000). Potency, µM (series often up to 114 µM), inactives show at the top dose activity change, negative = inhibition, usual class: inhibitors. Q962Y6. purified TGR, DTNB reduction, TNB absorbance 405 nm; further: potency means the concentration at half of the fitted maximal effect; nearly all actives have a fitted effect of over 60% in size
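TGR 20 nM + NADPH 100 uM (dispensed conc.), cpd preinc 15 min RT; start with NADPH (500 uM addition) then DTNB (15 mM addition). Kinetic TNB absorbance, 405 nm filter. Four-parameter Hill fit across titration.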
FMDV antiviral = antivirals against foot and mouth disease virus; actives 1.2% (n = 410,000); Potency, µM (top dose mostly 57.9 µM), inactives show at the highest dose activity change, negative = inhibition, usual class: inhibitors; FMDV antiviral cell-based qHTS; calls by dose curve; tested in HEK293T cells; further: read-out not given here; potency means the concentration at half of the fitted maximal effect; nearly all actives have a fitted effect of over 45% in size
HCV inh = inhibitors of hepatitis C virus infection | actives 3.4% (n = 340,000) | Potency, µM (highest dose often 41.8 µM), for inactives: at the top dose activity change, negative = inhibition, actives largely listed as inhibitors | Huh7.5.1 HCVcc-Cre infection, luciferase reporter, 44 h; further: potency means the concentration at half of the fitted maximal effect
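Infectious HCV cell culture screen: compound-treated cells (1,000/well, pre-plated 4 h) are infected with HCVcc-Cre at roughly 0.5 moi and grown 44 h. Infection is quantified by luciferase signal after 15 min substrate incubation at room temperature.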
* marks the source's active call; other numbers are inactive results; i = inactive; u = inconclusive; x = not tested or not shown; + = active, no number; ! = not active in a repeat; [ ] = another dose, or the depositor's remark. In the library only some 9.3% were active in any assay of this set; here they are far more common. Unless noted, the call rests on the fitted dose curve; in most records, active means well fitted curve in the direction sought with a large enough effect; inconclusive means small, poorly fitted or top-dose-only effect, or another doubt; inactive means no such curve, though single readings can be large; an effect the other way counts as inactive or inconclusive. On the % scale 0 is the no-effect control and ±100 the full control effect.

SMILES	VACV Venus inh	Vaccinia mCherry	HCMV inh	Sm TGR block	FMDV antiviral	HCV inh
CC(C)OCCCNC(=O)Cc1ccc(NC(=O)N2CCCCc3ccccc32)cc1	-4.1%	-6.4%	14.5	-4.3%	0.0%	x
Cc1ccc(NC(=O)C2CCN(S(=O)(=O)c3ccc4c(c3)CCCC(=O)N4)CC2)c(Br)c1	-18.8%	-7.9%	+!	-1.9%	-18.5%	5.0%
O=c1c(N=Nc2ccc(O)cc2)c(-c2ccccc2)[nH]n1-c1ccc([N+](=O)[O-])cc1	-8.7%	-4.3%	-12.0	11.6%	-20.5%	u
COc1cc(Cl)ccc1OCc1cc(C(=O)N2CCCCC2c2cccnc2)no1 (configuration not stated)	x	x	u	-14.6%	-10.9%	0.8%
N#Cc1ccc(-c2ccc(Cl)cc2)nc1SCC(=O)c1cccc(Cl)c1	-16.5%	-16.3%	-60.9*	-7.2%	-7.1%	9.4%
O=C(Nc1cc2c3c(c1)C1CCCC1CN3CC1CCCC21)c1ccccc1 (configuration not stated)	x	x	-68.8*	-9.9%	-27.8%	15.8µM*
COc1cc([N+](=O)[O-])ccc1NC(=O)Nc1cccnc1	x	x	-6.5	-7.0%	-0.6%	-27.0%
COc1ccc([N+](=O)[O-])cc1NC(=S)NC(NC(=O)Cc1ccc(OC)c(OC)c1)C(Cl)(Cl)Cl (configuration not stated)	x	x	14.5	5.9%	-14.9%	7.94µM*
COc1cccc(C2=C(C(C)=O)Sc3nncn3N2C(C)=O)c1	u	-27.1%	u	u	-1.8%	x
CCN1/C(=C/C=C/C=C/c2sc3ccccc3[n+]2CC)Sc2ccccc21	89.8%	48.0%	x	50.1µM*	x	0.8%[8.37 µM]
CCc1c(C)nc2ncnn2c1N1CCC(C(=O)Nc2ccccc2)CC1	-20.0%	i	-33.6	18.7%	u	u
COc1ccc(NC(=S)Nc2cnc3ccccc3c2)c(OC)c1	x	x	-20.1	39.8µM*	1.4%	10.2%
Cc1ccc(C)c(C(=O)CN2C(=O)c3ccccc3S2(=O)=O)c1	-1.6%	-4.9%	3.6	-2.6%	35.6%	5.1%
Cc1cc(C)cc(NC(=S)NC(=O)C2CC2)c1	x	x	1.8	12.6µM*	-16.3%	u
Cc1ccc(-c2csc(N(CCO)CCCn3c(C(F)(F)F)nc4ccccc43)n2)cc1	u	-29.6%	-64.4*	-3.9%	u	10µM*
Cc1ccc(NC(=O)C2CCN(S(=O)(=O)c3ccc4c(c3)NC(=O)C(C)S4)CC2)c(Cl)c1 (configuration not stated)	x	x	0.0	4.8%	17.8µM*	11.2µM*
O=C(CSc1ccccc1)NC1CC1	-5.8%	-1.9%	-30.8	x	1.1%	x
COc1ccc(CCNC(=O)C2=C(C)C(=O)OC23CCCCC3)c(OC)c1	-8.8%	-8.2%	6.9	-6.6%	16.1%	x
COc1ccc(C2=C/C(=C\c3cccc(OC(C)=O)c3)C(=O)O2)cc1	x	x	-65.0*	-33.7%	3.8%	3.8%
Cc1ccc(C(=O)COC(=O)c2nc(Cl)ccc2Cl)cc1	8.9%	-16.4%	15.7	x	54.7%	2.2%
Cc1ccccc1C(=O)N1CCN(c2ccc([N+](=O)[O-])c(NCc3cccnc3)c2)CC1	-16.2%	-29.4%	u	-7.2%	u	u
COC(=O)C1=C(C)N(CCCC(=O)O)C(=O)NC1c1ccc(OC)cc1 (configuration not stated)	4.4%	i	12.8	x	-8.4%	10.8%
CCN1CCOC(=O)C1CC(=O)Nc1cc(Cl)ccc1OC (configuration not stated)	-6.2%	-9.0%	19.0	14.1µM*	-0.1%	x
c1ccc(C[n+]2cccc3c4ccccc4ccc32)cc1	u	u	-93.9*	-7.0%	u	u
O=C1CCCN1CCC1CCN(C2CC(=O)N(c3ccc(Cl)cc3)C2=O)CC1 (configuration not stated)	-8.3%	-19.1%	2.2	17.8µM*	x	23.2%
SMILES	VACV Venus inh	Vaccinia mCherry	HCMV inh	Sm TGR block	FMDV antiviral	HCV inh
C/C(=N\NC(=O)CC1N=C(Cc2ccccc2)NNC1=O)c1ccncc1 (configuration not stated)	x	x	18.6	-13.2%	-7.9%	14.6%
O=C1CCCc2cc(S(=O)(=O)NCC3CCC(C(=O)Nc4ccc(Cl)cc4)CC3)ccc2N1 (configuration not stated)	-15.0%	-21.2%	-28.6	7.7%	-17.1%	x
CCOC(=O)c1c(C)oc2ncnc(N3CCN(c4cccc(Cl)c4)CC3)c12	-14.2%	-24.2%	-26.1	10.1%	28.2µM*	x
O=C(CSc1nnc(-c2cccnc2)n1Cc1ccco1)NCc1ccc2c(c1)OCO2	x	x	-30.1	44.7µM*	3.5%	0.2%
Cn1c(-c2ccccc2)cnc1SCC(=O)N1CCCc2ccccc21	-7.5%	-10.4%	u	-0.8%	-7.8%	-0.2%
CN(c1ccc(F)cc1)S(=O)(=O)c1ccc(Cl)c(C(=O)OCC(=O)NC2CC2)c1	x	x	u	x	-16.7%	9.4%
CCC1S/C(=N/N=C/c2ccco2)N(Cc2ccc(F)cc2)C1=O (configuration not stated)	x	x	5.5	u	-15.9%	-13.7%
COC(=O)c1ccccc1NCc1cc(=O)oc2cc(O)c(O)cc12	u	7.08µM*	-0.5	-21.7%	-9.2%	-19.6%
O=C(/C=C/c1ccccc1[N+](=O)[O-])N1CCCCC1	x	x	31.2	-7.3%	-14.2%	-0.4%
Cc1ccc(NC(=O)CSc2nc3ccccc3c(=O)n2CCC(=O)NC2CCCCC2)cc1C	-29.7%	u	10.8	4.1%	0.0%	x
Cc1cc(Sc2ccc([N+](=O)[O-])cn2)ccc1Br	-10.4%	-11.8%	-33.6	x	-12.1%	2.0%
C=C1C(=O)[C@]23C[C@H]1CC[C@H]2[C@]1(C)[C@@H](O)CC[C@@](C)(C(=O)O)[C@H]1C[C@@H]3O	-28.8%	u	-6.0	x	39.8µM*	x
CCOc1ccccc1Nc1nc(-c2cccnc2)cs1	-26.8%	-14.2%	17.2	-0.9%	-15.3%	10µM*
CCOC(=O)CSc1nnc(NC(=O)c2ccc3c(c2)OCO3)s1	1.9%	-13.9%	5.3	u	-23.0%	16.6%
CC(=O)C1=C(c2ccc(Cl)c(Cl)c2)N(C(C)=O)n2cnnc2S1	-25.6%[7.34 µM]	u	-98.9*	10µM*	u	x
CC1Cc2ccccc2N1C(=O)CNc1ccccc1N1CCCCC1 (configuration not stated)	0.5%	i	u	-10.6%	-26.0%	0.8%
Cc1oc(-c2ccc(C(=O)NCc3ccccc3)cc2)nc1CS(=O)(=O)c1ccccc1	-29.1%	-26.6%	-0.5	-29.2%	u	x
COc1ccc(NC(=O)C(=O)NNC(=O)c2ccc(Cl)cc2Cl)cc1	x	x	-1.8	5.4%	0.0%	7.8%
C/C(=N/O)c1no[n+]([O-])c1/C(C)=N\O	-13.5%	-14.7%	15.2	7.08µM*	-7.6%	10.3%
NS(=O)(=O)c1cccc(NC(=O)c2cc(=O)c3ccccc3o2)c1	-8.3%	-10.4%	7.1	-8.9%	23.6%	-21.5%

Compound activity as filed in PubChem.
